From PubChem BioAssay (NCI)
Values joined by “and” are separate entries in the source; they are usually repeats but may differ in a detail not shown here. Equal values may be shown once. This is part of a sample that, as a whole, favours compounds with a hit. Of some 83,000 tested, about 20% had one in any assay.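 Step 1: grow cells in 96-well plates. Step 2: add test compound at a single concentration. Step 3: incubate 48 h. Step 4: record percent growth.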 Active and inactive are the calls of the source. How the source made its calls: active means growth percent below 10; inactive means the rest.

Key:
Test in all cases: NCI-60 one-dose screen, 48 h (100 = growth as untreated, 0 = no growth, -100 = all killed)
[1] = system: T-47D breast
[2] = system: BT-549 breast
[3] = system: MDA-MB-435 melanoma
[4] = system: SW-620 colon
[5] = system: MCF7 breast
[6] = system: HCT-116 colon
[7] = system: HCC-2998 colon; conditions: 10 µM unless noted
[8] = system: KM12 colon

Measured: growth

Cc1cc(C(C)(CC(C)C)c2ccc(O)c(C)c2)ccc1O
inactive: [1]; 10 µM unless noted 86.8% | [2]; 10 µM unless noted 109% | [3]; 10 µM unless noted 94.1% | [4]; 10 µM unless noted 117% | [5]; 10 µM 115% | [6]; 10 µM unless noted 93.9% | [7] 103% | [8]; 10 µM unless noted 107%

COc1ccccc1OC(=O)Oc1ccccc1OC
inactive: [1]; 10 µM unless noted 123% and 100% | [2]; 10 µM unless noted 97% | [3]; 10 µM unless noted 112% and 96% | [4]; 10 µM unless noted 94.6% and 92.8% | [5]; 10 µM 96.1% and 88.8% | [6]; 10 µM unless noted 99.9% and 101% | [7] 102% and 94.6% | [8]; 10 µM unless noted 107% and 98%

CCC(c1cccc(O)c1)C(CC)c1cccc(O)c1 (stereo not given)
active: [3]; 10 µM unless noted -15.9%
inactive: [1]; 10 µM unless noted 53.8% | [2]; 10 µM unless noted 66% | [4]; 10 µM unless noted 42% | [5]; 10 µM 16.8% | [6]; 10 µM unless noted 34.4% | [7] 67% | [8]; 10 µM unless noted 36.7%

O=C(Nc1cccc(Br)c1)Oc1ccc(Cl)c2cccnc12
inactive: [1]; 10 µM unless noted 12.1% [100 µM] | [3]; 10 µM unless noted 30.2% [100 µM] | [4]; 10 µM unless noted 26.1% [100 µM] | [7] 44.9% [100 µM] | [8]; 10 µM unless noted 30.5% [100 µM]
active: [2]; 10 µM unless noted 4.77% [100 µM] | [5]; 100 µM -30.3% | [6]; 10 µM unless noted 2.06% [100 µM]

OC(CNc1ccnc2cc(Cl)ccc12)CNc1ccnc2cc(Cl)ccc12
active: [1]; 10 µM unless noted 9.13% | [3]; 10 µM unless noted -43.6% | [4]; 10 µM unless noted -31.2% | [6]; 10 µM unless noted 5.7%
inactive: [2]; 10 µM unless noted 85.2% | [5]; 10 µM 18.5% | [7] 46.1% | [8]; 10 µM unless noted 44.5%

CCOC(=O)c1c(C)[nH]c(CO)c1C
inactive: [1]; 10 µM unless noted 93.5% | [2]; 10 µM unless noted 109% | [3]; 10 µM unless noted 111% | [4]; 10 µM unless noted 109% | [5]; 10 µM 91.6% | [6]; 10 µM unless noted 100% | [7] 109% | [8]; 10 µM unless noted 94.2%

N#CC1C(=O)SC2c3ccccc3C(=O)c3ccccc3C12 (stereo not given)
inactive: [1]; 10 µM unless noted 89% | [2]; 10 µM unless noted 101% | [3]; 10 µM unless noted 107% | [4]; 10 µM unless noted 101% | [5]; 10 µM 98.9% | [6]; 10 µM unless noted 102% | [7] 102% | [8]; 10 µM unless noted 96.6%

O=C(Nc1ccccc1)Oc1c(Cl)c(Cl)c(Cl)c(Cl)c1Cl
inactive: [1]; 10 µM unless noted 102% and 84.5% | [2]; 10 µM unless noted 98.7% and 88.5% | [3]; 10 µM unless noted 109% and 98.8% | [4]; 10 µM unless noted 101% and 102% | [5]; 10 µM 98.1% and 91.5% | [6]; 10 µM unless noted 105% and 101% | [7] 112% and 108% | [8]; 10 µM unless noted 100% and 97.5%

O=C(O)c1c(Cl)c(Cl)c(Cl)c(Cl)c1-c1c2cc(I)c(=O)c(I)c-2oc2c(I)c(O)c(I)cc12
active: [1]; 100 µM -47.8% | [2]; 100 µM -47.5% | [5]; 100 µM -38.3% | [6]; 100 µM 0.594%
inactive: [1]; 10 µM 110% and 85.9% and 95.8% | [2]; 10 µM 108% and 117% and 43.5% | [3]; 10 µM 104% and 113% and 110% | [3]; 100 µM 69% | [4]; 10 µM 107% and 140% and 109% | [4]; 100 µM 13.7% | [5]; 10 µM 101% and 98.9% and 81.2% | [6]; 10 µM 106% and 103% and 114% | [8]; 10 µM 102% and 99.9% and 104% | [8]; 100 µM 67.9%

Cc1ccc2nc(-[n+]3cc4ccccc4cc3C)ccc2c1
inactive: [1]; 10 µM unless noted 15.3% | [3]; 10 µM unless noted 27.8% | [4]; 10 µM unless noted 55.8% | [5]; 10 µM 20.3% | [6]; 10 µM unless noted 25.8% | [7] 42.1% | [8]; 10 µM unless noted 31.5%
active: [2]; 10 µM unless noted 0.0135%

CCC(CC)COC(=O)c1ccc(O)c(O)c1
inactive: [1]; 10 µM unless noted 43.6% | [2]; 10 µM unless noted 50% | [3]; 10 µM unless noted 69.8% | [4]; 10 µM unless noted 80.5% | [5]; 10 µM 97.5% | [6]; 10 µM unless noted 72.6% | [7] 84.4% | [8]; 10 µM unless noted 61.3%

CN(C)C(=O)SC1=C(c2c(Cl)cccc2Cl)C(=O)c2ccccc21
active: [1]; 10 µM unless noted -71.9% | [3]; 10 µM unless noted -13% | [4]; 10 µM unless noted -83.9% | [5]; 10 µM -43.6% | [6]; 10 µM unless noted -64.6%
inactive: [2]; 10 µM unless noted 87.2% | [7] 114% | [8]; 10 µM unless noted 99.4%

CCCCCCCCCCCCCCCCOP(=O)([O-])OCC[N+](C)(C)C
active: [8]; 10 µM unless noted -90.4%
inactive: [1]; 10 µM unless noted 73% | [2]; 10 µM unless noted 45% | [3]; 10 µM unless noted 68.3% | [4]; 10 µM unless noted 50.9% | [5]; 10 µM 68.5% | [6]; 10 µM unless noted 24.6% | [7] 17.7%
